For one sequence, binding signal results are on record in PMC7862700, “An all-to-all approach to the identification of sequence-specific readers for epigenetic DNA modifications on cytosine”.

What all share (experiment): DAPPL (digital affinity profiling via proximity ligation, sequencing); 10 mM Tris-HCl pH 7.5, 50 mM NaCl, 1 mM DTT, 4% glycerol, room temperature, 30 min; GST-TFs on glutathione beads, 16-mer random dsDNA library, 0.1% formaldehyde crosslink after washing; high values mean tight binding
Common to all, as to details: protein: recombinant; tags: N-terminal GST; dsDNA, one strand shown

One experiment concerns the target T1, ELK1 (Homo sapiens, UniProt P19419 1-428).
T1 sequence: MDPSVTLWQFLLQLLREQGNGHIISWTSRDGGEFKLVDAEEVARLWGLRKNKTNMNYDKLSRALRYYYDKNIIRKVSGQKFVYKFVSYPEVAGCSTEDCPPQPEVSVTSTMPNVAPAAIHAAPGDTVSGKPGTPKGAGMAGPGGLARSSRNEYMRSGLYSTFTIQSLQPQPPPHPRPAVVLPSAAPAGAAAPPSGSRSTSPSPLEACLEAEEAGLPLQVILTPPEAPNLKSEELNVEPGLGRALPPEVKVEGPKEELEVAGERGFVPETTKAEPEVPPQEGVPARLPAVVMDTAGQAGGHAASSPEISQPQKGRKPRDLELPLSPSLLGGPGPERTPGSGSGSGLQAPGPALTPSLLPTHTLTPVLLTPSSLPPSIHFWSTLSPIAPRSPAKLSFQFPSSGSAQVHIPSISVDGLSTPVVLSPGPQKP
The essentials: (§1)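 A tag-only sample was pooled with DNA-barcoded human transcription factors that had been expressed in yeast as GST fusions and captured on glutathione beads. The pools were incubated for 30 min at room temperature with 200 nmole of a random double-stranded 16-mer DNA library in Tris/NaCl/DTT/glycerol buffer, then washed, crosslinked with 0.1% formaldehyde, proximity-ligated (BsaI/T4 ligase, 1 h, 37 °C), PCR-amplified and sequenced on an Illumina NextSeq500. Binding signal is each hexamer's read frequency for a factor divided by its frequency for the tag-only sample.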

The target in another experiment is T2, GABPA (Homo sapiens, UniProt Q06546 1-454).
T2 sequence: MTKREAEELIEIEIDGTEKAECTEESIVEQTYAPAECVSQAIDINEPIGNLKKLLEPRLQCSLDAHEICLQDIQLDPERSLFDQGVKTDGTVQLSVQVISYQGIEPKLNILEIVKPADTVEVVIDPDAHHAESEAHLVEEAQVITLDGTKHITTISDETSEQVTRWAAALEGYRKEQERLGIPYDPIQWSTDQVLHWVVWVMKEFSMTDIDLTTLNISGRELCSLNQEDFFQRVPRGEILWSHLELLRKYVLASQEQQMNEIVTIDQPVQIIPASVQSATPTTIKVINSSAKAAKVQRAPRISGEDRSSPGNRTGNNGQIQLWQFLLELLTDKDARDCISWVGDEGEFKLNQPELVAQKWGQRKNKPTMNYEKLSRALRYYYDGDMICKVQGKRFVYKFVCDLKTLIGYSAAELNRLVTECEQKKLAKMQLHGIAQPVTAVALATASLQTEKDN
In outline:
as §1

A further experiment deals with T3, ERG (Homo sapiens, UniProt P11308 1-479).
T3 sequence: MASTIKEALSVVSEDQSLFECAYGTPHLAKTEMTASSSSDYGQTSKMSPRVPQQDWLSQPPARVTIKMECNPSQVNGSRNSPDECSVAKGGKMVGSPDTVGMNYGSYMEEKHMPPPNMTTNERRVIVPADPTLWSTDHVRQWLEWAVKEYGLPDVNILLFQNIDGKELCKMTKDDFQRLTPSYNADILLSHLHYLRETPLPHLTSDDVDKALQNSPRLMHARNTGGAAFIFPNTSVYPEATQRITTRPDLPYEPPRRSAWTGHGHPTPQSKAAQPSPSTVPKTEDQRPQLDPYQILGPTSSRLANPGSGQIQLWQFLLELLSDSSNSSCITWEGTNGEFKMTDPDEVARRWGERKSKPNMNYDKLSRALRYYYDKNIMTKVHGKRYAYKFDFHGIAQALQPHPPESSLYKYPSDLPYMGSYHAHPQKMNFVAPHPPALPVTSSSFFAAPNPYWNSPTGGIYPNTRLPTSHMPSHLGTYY
The essentials:
as §1

The target of a further experiment is ELF1 (Homo sapiens, UniProt P32519 1-619). The essentials:
as §1

In the next experiment the target is SPIB (Homo sapiens, UniProt Q01892 1-262). The essentials: as §1
The next experiment deals with ETV5 (Homo sapiens, UniProt P41161 1-510). In outline:
as §1

In the next experiment the target is T4, SPIC (Homo sapiens, UniProt Q8N5J4 1-248).
T4 sequence: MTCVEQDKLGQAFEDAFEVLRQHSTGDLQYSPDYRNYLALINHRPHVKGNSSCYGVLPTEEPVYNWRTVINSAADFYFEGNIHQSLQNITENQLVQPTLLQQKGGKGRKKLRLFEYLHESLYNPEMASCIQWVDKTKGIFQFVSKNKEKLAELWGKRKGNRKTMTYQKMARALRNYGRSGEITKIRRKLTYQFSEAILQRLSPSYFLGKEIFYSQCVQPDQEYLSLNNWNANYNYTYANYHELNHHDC
In outline: as §1

The target in the next experiment is ELF4 (Homo sapiens, UniProt Q99607 1-663). The essentials:
as §1

The next experiment deals with T5, ELK4 (Homo sapiens, UniProt P28324-2 1-405).
T5 sequence: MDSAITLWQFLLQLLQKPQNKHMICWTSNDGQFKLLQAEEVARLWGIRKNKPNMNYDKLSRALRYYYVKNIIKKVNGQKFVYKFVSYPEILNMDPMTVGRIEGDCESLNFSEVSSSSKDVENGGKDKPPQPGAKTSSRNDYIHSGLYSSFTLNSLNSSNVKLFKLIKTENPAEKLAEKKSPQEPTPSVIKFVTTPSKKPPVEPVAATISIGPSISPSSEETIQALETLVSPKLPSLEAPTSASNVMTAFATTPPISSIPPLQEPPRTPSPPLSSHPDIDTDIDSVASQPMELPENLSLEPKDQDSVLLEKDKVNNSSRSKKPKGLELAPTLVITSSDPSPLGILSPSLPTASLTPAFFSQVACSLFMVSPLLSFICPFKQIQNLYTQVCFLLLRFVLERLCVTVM
In outline:
as §1

Another experiment concerns the target T6, ELF3 (Homo sapiens, UniProt P78545 1-371).
T6 sequence: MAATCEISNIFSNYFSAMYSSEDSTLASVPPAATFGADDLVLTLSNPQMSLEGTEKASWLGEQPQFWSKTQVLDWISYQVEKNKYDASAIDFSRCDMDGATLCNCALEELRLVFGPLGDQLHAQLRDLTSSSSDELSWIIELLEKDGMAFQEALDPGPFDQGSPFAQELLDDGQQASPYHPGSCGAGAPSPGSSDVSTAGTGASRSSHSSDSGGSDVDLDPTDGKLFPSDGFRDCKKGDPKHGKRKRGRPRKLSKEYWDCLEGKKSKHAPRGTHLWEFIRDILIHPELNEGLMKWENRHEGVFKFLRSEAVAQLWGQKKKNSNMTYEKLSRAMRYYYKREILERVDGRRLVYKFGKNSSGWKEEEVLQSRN
In outline:
as §1

For a further experiment, the target named is ETV1 (Homo sapiens, UniProt P50549 1-477). In outline: as §1
The next experiment concerns the target T7, ERF (Homo sapiens, UniProt P50548 1-548).
T7 sequence: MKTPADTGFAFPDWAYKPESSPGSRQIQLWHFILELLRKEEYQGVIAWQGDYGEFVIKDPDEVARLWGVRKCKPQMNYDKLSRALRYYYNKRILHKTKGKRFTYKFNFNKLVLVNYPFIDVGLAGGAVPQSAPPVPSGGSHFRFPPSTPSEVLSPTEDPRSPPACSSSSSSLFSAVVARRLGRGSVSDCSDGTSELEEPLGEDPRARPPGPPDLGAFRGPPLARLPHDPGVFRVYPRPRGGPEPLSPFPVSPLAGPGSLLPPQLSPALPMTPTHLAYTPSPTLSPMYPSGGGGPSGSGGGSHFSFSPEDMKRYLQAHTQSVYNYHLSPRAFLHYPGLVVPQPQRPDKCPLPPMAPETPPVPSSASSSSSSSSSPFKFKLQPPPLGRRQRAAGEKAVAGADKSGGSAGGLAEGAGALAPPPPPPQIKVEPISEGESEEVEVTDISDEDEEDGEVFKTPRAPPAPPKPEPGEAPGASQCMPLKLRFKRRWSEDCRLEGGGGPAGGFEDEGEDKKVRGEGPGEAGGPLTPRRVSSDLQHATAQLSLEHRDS
The essentials:
as §1

A further experiment has as its target T8, ETV3L (Homo sapiens, UniProt Q6ZN32 1-361).
T8 sequence: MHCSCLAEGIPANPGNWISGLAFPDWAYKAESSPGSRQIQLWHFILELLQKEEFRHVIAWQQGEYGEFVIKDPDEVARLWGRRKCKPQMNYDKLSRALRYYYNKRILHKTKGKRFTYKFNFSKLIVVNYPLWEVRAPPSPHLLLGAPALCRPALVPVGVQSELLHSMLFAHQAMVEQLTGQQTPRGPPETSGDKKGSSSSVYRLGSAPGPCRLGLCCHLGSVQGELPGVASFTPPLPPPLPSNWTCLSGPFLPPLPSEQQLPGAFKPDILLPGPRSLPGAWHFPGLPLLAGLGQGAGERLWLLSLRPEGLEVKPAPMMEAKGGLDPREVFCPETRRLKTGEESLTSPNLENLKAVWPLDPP
The essentials:
as §1

For another experiment, the target named is T9, ETV7 (Homo sapiens, UniProt Q9Y603 1-341).
T9 sequence: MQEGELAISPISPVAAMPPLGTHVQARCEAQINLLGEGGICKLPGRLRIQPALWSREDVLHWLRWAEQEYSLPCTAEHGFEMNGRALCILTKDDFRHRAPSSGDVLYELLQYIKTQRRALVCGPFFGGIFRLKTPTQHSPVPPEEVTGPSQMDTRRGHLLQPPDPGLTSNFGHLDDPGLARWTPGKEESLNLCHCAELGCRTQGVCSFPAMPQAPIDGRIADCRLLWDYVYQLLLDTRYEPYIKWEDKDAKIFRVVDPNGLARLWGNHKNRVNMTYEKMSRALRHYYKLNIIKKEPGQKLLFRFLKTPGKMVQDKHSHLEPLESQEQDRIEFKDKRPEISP
The essentials:
as §1

In a further experiment the target is ETV6 (Homo sapiens, UniProt P41212 1-452). The essentials: as §1
ETV6, sequence (P41212 whole entry): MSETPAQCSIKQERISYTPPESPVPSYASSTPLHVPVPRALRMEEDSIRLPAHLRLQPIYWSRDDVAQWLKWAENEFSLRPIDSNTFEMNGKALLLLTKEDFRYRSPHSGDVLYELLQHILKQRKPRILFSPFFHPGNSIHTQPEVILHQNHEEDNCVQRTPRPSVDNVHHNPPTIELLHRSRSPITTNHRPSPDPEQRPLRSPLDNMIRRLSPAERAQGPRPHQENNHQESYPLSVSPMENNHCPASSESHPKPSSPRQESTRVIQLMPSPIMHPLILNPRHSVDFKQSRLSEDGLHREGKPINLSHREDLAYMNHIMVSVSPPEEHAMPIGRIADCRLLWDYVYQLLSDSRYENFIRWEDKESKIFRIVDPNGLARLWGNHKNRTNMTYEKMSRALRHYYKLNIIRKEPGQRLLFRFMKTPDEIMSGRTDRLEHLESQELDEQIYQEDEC

ETV5, sequence (P41161 whole entry): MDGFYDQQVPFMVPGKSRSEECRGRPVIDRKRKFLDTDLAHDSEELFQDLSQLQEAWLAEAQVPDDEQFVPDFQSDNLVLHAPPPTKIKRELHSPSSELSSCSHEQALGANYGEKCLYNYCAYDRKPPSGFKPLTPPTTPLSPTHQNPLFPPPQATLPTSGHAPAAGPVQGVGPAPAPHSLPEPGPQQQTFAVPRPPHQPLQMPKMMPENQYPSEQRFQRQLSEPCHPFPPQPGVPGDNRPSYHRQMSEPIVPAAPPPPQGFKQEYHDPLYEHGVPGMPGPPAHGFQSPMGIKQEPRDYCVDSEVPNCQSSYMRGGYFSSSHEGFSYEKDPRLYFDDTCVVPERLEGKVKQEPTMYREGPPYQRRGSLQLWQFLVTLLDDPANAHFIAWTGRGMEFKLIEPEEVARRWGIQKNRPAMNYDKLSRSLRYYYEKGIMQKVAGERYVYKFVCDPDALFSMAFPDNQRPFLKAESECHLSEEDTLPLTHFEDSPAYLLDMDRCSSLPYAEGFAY
ETV1, sequence (P50549 whole entry): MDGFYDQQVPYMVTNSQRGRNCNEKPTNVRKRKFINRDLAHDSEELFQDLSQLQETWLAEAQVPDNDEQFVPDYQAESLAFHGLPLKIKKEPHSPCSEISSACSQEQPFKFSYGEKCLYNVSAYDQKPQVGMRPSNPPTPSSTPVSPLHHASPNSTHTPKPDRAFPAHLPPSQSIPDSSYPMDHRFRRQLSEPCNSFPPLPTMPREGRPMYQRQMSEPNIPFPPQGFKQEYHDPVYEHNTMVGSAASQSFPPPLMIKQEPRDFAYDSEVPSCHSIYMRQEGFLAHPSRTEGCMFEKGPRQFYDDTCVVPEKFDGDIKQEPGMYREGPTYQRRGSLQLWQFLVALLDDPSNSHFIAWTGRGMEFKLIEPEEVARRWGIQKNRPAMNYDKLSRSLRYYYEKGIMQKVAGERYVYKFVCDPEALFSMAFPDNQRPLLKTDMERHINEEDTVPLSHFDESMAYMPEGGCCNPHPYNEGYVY
ELF4, sequence (Q99607 whole entry): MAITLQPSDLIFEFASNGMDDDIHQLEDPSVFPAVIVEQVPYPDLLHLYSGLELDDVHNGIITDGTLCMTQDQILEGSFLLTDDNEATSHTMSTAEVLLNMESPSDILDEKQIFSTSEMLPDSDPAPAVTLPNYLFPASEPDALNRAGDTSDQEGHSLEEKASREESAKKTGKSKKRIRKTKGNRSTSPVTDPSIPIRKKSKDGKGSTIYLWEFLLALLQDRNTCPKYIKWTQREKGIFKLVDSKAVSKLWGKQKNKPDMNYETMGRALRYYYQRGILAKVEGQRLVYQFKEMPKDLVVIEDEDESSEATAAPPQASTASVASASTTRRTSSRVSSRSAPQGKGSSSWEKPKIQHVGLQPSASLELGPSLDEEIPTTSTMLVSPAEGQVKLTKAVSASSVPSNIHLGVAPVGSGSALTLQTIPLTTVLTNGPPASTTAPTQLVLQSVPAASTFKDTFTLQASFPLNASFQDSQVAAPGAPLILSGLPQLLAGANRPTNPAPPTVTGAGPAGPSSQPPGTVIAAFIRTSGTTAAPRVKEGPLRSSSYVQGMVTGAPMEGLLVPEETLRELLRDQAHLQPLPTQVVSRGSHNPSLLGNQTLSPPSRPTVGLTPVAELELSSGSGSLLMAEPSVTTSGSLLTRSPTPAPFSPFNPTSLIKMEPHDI
ELF1, sequence (P32519 whole entry): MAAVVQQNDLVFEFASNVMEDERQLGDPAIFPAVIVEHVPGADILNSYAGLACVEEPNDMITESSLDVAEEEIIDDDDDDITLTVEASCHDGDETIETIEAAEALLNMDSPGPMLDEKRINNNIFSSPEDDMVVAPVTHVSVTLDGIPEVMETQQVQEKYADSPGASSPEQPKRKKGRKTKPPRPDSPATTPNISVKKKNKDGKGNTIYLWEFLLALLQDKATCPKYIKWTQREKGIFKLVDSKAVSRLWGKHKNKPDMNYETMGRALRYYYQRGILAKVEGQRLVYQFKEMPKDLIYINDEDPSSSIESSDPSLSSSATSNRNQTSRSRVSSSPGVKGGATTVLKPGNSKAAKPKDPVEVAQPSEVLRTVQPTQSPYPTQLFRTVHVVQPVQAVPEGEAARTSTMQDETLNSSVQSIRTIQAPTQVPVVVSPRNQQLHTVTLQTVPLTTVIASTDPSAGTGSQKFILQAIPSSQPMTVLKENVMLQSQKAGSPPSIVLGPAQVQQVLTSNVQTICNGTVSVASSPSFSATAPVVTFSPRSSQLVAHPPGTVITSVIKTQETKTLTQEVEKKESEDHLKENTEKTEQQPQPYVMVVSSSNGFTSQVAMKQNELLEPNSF
SPIB, sequence (Q01892 whole entry): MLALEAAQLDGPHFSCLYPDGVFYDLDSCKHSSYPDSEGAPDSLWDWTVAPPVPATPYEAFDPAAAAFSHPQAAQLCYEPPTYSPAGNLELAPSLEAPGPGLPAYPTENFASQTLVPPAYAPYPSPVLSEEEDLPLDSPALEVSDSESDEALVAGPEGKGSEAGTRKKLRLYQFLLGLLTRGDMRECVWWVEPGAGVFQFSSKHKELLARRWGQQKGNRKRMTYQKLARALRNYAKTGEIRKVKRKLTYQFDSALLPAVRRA

Turning to GGGGCT, the binding signal was 1.09 fold enrichment (6-mer frequency, TF over GST control) in the experiment with ELK1; 1.11 fold enrichment (6-mer frequency, TF over GST control) with GABPA; 1.01 fold enrichment (6-mer frequency, TF over GST control) in the experiment with ERG; 1.04 fold enrichment (6-mer frequency, TF over GST control) with ELF1; 1.03 fold enrichment (6-mer frequency, TF over GST control) with SPIB; 1.04 fold enrichment (6-mer frequency, TF over GST control) in the experiment with ETV5. In addition, the binding signal with SPIC was 1.01 fold enrichment (6-mer frequency, TF over GST control); in the experiment with ELF4, 1.1 fold enrichment (6-mer frequency, TF over GST control); with ELK4 it was 1.14 fold enrichment (6-mer frequency, TF over GST control); with ELF3, 1.01 fold enrichment (6-mer frequency, TF over GST control); with ETV1, 1.11 fold enrichment (6-mer frequency, TF over GST control); with ERF, 1.06 fold enrichment (6-mer frequency, TF over GST control). Further, the binding signal with ETV3L is 1.22 fold enrichment (6-mer frequency, TF over GST control); with ETV7, 1.06 fold enrichment (6-mer frequency, TF over GST control); in the experiment with ETV6 it was 1.04 fold enrichment (6-mer frequency, TF over GST control).
